# Data from PubChem BioAssay (EPA / NIEHS).
# Active and inactive are the calls of the source. How the source made its calls: active means hit-call score of the fitted dose curve at least 0.9, where 1 is the maximum; inactive means score below 0.9.
# Columns and labels:
# Settings in all cases: mRNA level, 48 h; actives raise or lower the signal
# [1] = read-out: MicroRNA 122 (MIR122), gene 406906; assay: LTEA_HepaRG_MIR122: Life Technologies and Expression Analysis (LTEA) Assay for MicroRNA 122 (MIR122) using HepaRG (AID 2283516); further: the transcript read is the microRNA miR-122
# Summary of the method: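 Expression measured by microfluidic qRT-PCR with three housekeeping genes for normalisation, after 48 h treatment of HepaRG cultures. Eight concentrations (top 100 uM, half-log steps, 0.5% DMSO vehicle) in duplicate; gain or loss fitted relative to vehicle.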
# [2] = read-out: matrix metalloproteinase-10 (MMP10), MMP10 (gene 4319); assay: LTEA_HepaRG_MMP10: Life Technologies and Expression Analysis (LTEA) Assay for matrix metalloproteinase-10 (MMP10) using HepaRG (AID 2283517)
# Summary of the method: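 In differentiated HepaRG cultures kept in 0.5% DMSO, test chemicals act for 48 h over an eight-point range with a top dose of 100 uM. Expression is then quantified by TaqMan RT-PCR against ACTB, GAPDH and POLR2A.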
# [3] = read-out: MYC, MYC (gene 4609); assay: LTEA_HepaRG_MYC: Life Technologies and Expression Analysis (LTEA) Assay for MYC using HepaRG (AID 2283518)
# Summary of the method: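 Expression changes were scored by TaqMan qRT-PCR with ACTB, GAPDH and POLR2A normalization. Cultures in serum-free induction medium received duplicate 8-point concentration series, highest 100 uM, for 48 h; DMSO (0.5%) served as baseline.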
# [4] = read-out: matrix metalloproteinase-3 (MMP3), MMP3 (gene 4314); assay: LTEA_HepaRG_MMP3: Life Technologies and Expression Analysis (LTEA) Assay for matrix metalloproteinase-3 (MMP3) using HepaRG (AID 2283519)
# Summary of the method: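 Human liver HepaRG cultures received chemicals (top concentration 100 uM, 0.5% DMSO) for 48 h in duplicate. MMP3 mRNA induction or loss was then assessed via TaqMan qRT-PCR with housekeeping-gene normalisation.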
# [5] = read-out: Paternally Expressed 10 (PEG10), PEG10 (gene 23089); assay: LTEA_HepaRG_PEG10: Life Technologies and Expression Analysis (LTEA) Assay for Paternally Expressed 10 (PEG10) using HepaRG (AID 2283520);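 on AC50: differentiated HepaRG human liver cells in serum-free induction medium with 0.5% DMSO; PEG10 transcript by qRT-PCR normalised to ACTB GAPDH and POLR2A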
# Summary of the method: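 PEG10 transcript measured by Fluidigm qRT-PCR, normalized to three housekeeping genes, in HepaRG cells treated 48 h (highest 100 uM, half-log steps, 0.5% DMSO vehicle). Cells plated 48 h before switching to serum-free induction medium.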
# [6] = read-out: Nuclear factor NF-kappa-B p105 subunit (Homo sapiens) (UniProt P19838); assay: LTEA_HepaRG_NFKB1: Life Technologies and Expression Analysis (LTEA) Assay for Nuclear Factor Kappa B Subunit 1 (NFKB1) using HepaRG (AID 2283521);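 further: differentiated human HepaRG liver cells in serum-free induction medium; TaqMan qRT-PCR transcript normalised to ACTB GAPDH and POLR2A housekeeping genes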
# Summary of the method: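 HepaRG, 48 h exposure; 8-pt half-log series from 100 uM in 0.5% DMSO; duplicates. Readout: NFKB1 mRNA by qRT-PCR (Fluidigm arrays), housekeeping-normalized. Gain/loss fit vs DMSO baseline.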
# [7] = read-out: Protein phosphatase 2A (PPP2R4), PTPA (gene 5524); assay: LTEA_HepaRG_PPP2R4: Life Technologies and Expression Analysis (LTEA) Assay for Protein phosphatase 2A (PPP2R4) using HepaRG (AID 2283522)
# Summary of the method: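 Expression was quantified by Fluidigm qRT-PCR normalised to three housekeeping genes after 48 h treatment. Human HepaRG cells received an 8-point series from 100 µM downward by half-logs, in duplicate with 0.5% DMSO vehicle and 1 mM phenobarbital as induction control.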
# [8] = read-out: Phosphatase and tensin (PTEN), PTEN (gene 5728); assay: LTEA_HepaRG_PTEN: Life Technologies and Expression Analysis (LTEA) Assay for Phosphatase and tensin (PTEN) using HepaRG (AID 2283523)
# Summary of the method: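 Expression of PTEN is quantified in the human liver line HepaRG following two days of dosing (top concentration 100 uM, half-log dilutions, 0.5% DMSO). Values derive from bidirectional curve fitting relative to DMSO controls.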
# [9] = read-out: solute carrier (SLC22A1), SLC22A1 (gene 6580); assay: LTEA_HepaRG_SLC22A1: Life Technologies and Expression Analysis (LTEA) Assay for solute carrier (SLC22A1) using HepaRG (AID 2283524)
# Summary of the method: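 Transcript induction or suppression of SLC22A1 in human HepaRG cultures is scored after 48 h chemical treatment, with DMSO (0.5%) as baseline for bidirectional fitting. Concentrations span eight half-log points topping at 100 uM.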
# [10] = read-out: NAD(P)H dehydrogenase [quinone] 1 (NQO1), NQO1 (gene 1728); assay: LTEA_HepaRG_NQO1: Life Technologies and Expression Analysis (LTEA) Assay for NAD(P)H dehydrogenase [quinone] 1 (NQO1) using HepaRG (AID 2283526)
# Summary of the method: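 NQO1 transcript induction or loss measured by TaqMan qRT-PCR, referenced to three housekeeping genes and fitted bidirectionally against 0.5% DMSO. HepaRG cultures exposed 48 h, duplicate, eight-point half-log series, top 100 uM.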
# [11] = read-out: Nuclear factor erythroid 2-related factor 2 (Homo sapiens) (UniProt Q16236); assay: LTEA_HepaRG_NFE2L2: Life Technologies and Expression Analysis (LTEA) Assay for Nuclear factor erythroid 2-related factor 2 (NFE2L2) Transcription Factor using HepaRG (AID 2283527);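 further: TaqMan qRT-PCR transcript level normalised to ACTB GAPDH and POLR2A housekeeping genes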
# Summary of the method: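 Human liver HepaRG line treated in duplicate for 48 h with an eight-point series topping at 100 uM. Gene expression of NFE2L2 by qRT-PCR, bidirectionally fitted against the vehicle control.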
# [12] = read-out: succinate dehydrogenase complex iron sulfur subunit B (SDHB), SDHB (gene 6390); assay: LTEA_HepaRG_SDHB: Life Technologies and Expression Analysis (LTEA) Assay for succinate dehydrogenase complex iron sulfur subunit B (SDHB) using HepaRG (AID 2283528)
# Summary of the method: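 Readout is SDHB transcript level by qRT-PCR, normalised to three housekeeping genes and fitted bidirectionally against 0.5% DMSO vehicle. Human HepaRG cells were treated for 48 h at up to 100 uM.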
# [13] = read-out: Signal transducer and activator of transcription 3 (Homo sapiens) (UniProt P40763); assay: LTEA_HepaRG_STAT3: Life Technologies and Expression Analysis (LTEA) Assay for Signal transducer and activator of transcription (STAT3) using HepaRG (AID 2283529)
# Summary of the method: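 In this transcriptional endpoint, HepaRG cultures receive test chemicals at up to 100 uM for 48 h, tested in duplicate. STAT3 mRNA is normalized to ACTB, GAPDH and POLR2A.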
# [14] = read-out: solute carrier (SLCO1B1), SLCO1B1 (gene 10599); assay: LTEA_HepaRG_SLCO1B1: Life Technologies and Expression Analysis (LTEA) Assay for solute carrier (SLCO1B1) using HepaRG (AID 2283530)
# Summary of the method: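 Human HepaRG cultures treated for 48 h with an eight-concentration half-log series topping at 100 uM; SLCO1B1 measured by qRT-PCR and fitted bidirectionally relative to DMSO.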
# [15] = read-out: sulfotransferase 2A1 (SULT2A1), SULT2A1 (gene 6822); assay: LTEA_HepaRG_SULT2A1: Life Technologies and Expression Analysis (LTEA) Assay for sulfotransferase 2A1 (SULT2A1) using HepaRG (AID 2283531)
# Summary of the method: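 Gene-expression endpoint in a human liver cell line: SULT2A1 mRNA change after 48 h chemical treatment, curves fitted in both directions relative to 0.5% DMSO vehicle. Concentrations spanned eight half-log steps from 100 uM.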
# [16] = read-out: Transforming Growth Factor (TGFA), TGFA (gene 7039); assay: LTEA_HepaRG_TGFA: Life Technologies and Expression Analysis (LTEA) Assay for Transforming Growth Factor (TGFA) using HepaRG (AID 2283532)
# Summary of the method: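 Gene expression of TGFA was quantified by qRT-PCR after human HepaRG cells were treated for 48 h with test chemicals (eight concentrations, highest 100 uM, 0.5% DMSO). Activity in either direction was fitted relative to DMSO.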
# [17] = read-out: Transforming Growth Factor (TGFB1), TGFB1 (gene 7040); assay: LTEA_HepaRG_TGFB1: Life Technologies and Expression Analysis (LTEA) Assay for Transforming Growth Factor (TGFB1) Transporter using HepaRG (AID 2283533)
# Summary of the method: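 Eight-point concentration-response (max 100 uM, half-log) in HepaRG under serum-free induction conditions, 48 h. TGFB1 mRNA by qRT-PCR, housekeeping-normalized.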
# [18] = read-out: Lipoprotein lipase (LPL), LPL (gene 4023); assay: LTEA_HepaRG_LPL: Life Technologies and Expression Analysis (LTEA) Assay for Lipoprotein lipase (LPL) using HepaRG (AID 2283515)
# Summary of the method: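 Concentration-response testing used half-log steps from 100 uM in 0.5% DMSO on human HepaRG cells, 48 h, duplicate wells. Phenobarbital 1 mM served as induction control; LPL mRNA was normalized to ACTB, GAPDH, POLR2A.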
# [19] = read-out: Pyruvate Dehydrogenase Kinase 4 (PDK4), PDK4 (gene 5166); assay: LTEA_HepaRG_PDK4: Life Technologies and Expression Analysis (LTEA) Assay for Pyruvate Dehydrogenase Kinase 4 (PDK4) using HepaRG (AID 2283525)
# Summary of the method: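 Eight-point, half-log concentration series (max 100 uM, 0.5% DMSO) applied to differentiated HepaRG cells for 48 h in duplicate. Endpoint: PDK4 mRNA induction or repression by qRT-PCR against DMSO baseline.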
# Chain of Signal transducer and activator of transcription 3 (Homo sapiens) (P40763 whole entry, looked up): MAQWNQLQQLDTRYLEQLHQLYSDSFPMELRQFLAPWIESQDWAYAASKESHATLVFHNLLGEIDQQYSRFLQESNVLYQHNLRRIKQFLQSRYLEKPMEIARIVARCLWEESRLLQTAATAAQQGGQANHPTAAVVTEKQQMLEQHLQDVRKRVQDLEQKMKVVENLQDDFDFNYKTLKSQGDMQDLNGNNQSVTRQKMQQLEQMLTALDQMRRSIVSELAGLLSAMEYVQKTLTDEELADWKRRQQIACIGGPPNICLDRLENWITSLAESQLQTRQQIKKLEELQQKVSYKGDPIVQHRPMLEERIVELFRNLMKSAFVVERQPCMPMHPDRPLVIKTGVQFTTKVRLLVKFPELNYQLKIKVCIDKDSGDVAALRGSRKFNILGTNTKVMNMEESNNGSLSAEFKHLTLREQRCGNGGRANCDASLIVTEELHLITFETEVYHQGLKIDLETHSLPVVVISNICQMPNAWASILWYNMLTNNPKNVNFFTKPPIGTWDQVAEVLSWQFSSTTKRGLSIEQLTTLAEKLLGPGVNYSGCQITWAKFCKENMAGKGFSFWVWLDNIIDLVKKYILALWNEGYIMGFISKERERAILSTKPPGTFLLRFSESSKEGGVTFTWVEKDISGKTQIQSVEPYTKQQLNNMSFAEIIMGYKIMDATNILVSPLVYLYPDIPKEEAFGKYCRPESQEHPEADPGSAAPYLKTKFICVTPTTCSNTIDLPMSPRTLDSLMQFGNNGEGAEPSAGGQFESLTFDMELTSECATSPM
# Chain of Nuclear factor erythroid 2-related factor 2 (Homo sapiens) (Q16236 whole entry, looked up): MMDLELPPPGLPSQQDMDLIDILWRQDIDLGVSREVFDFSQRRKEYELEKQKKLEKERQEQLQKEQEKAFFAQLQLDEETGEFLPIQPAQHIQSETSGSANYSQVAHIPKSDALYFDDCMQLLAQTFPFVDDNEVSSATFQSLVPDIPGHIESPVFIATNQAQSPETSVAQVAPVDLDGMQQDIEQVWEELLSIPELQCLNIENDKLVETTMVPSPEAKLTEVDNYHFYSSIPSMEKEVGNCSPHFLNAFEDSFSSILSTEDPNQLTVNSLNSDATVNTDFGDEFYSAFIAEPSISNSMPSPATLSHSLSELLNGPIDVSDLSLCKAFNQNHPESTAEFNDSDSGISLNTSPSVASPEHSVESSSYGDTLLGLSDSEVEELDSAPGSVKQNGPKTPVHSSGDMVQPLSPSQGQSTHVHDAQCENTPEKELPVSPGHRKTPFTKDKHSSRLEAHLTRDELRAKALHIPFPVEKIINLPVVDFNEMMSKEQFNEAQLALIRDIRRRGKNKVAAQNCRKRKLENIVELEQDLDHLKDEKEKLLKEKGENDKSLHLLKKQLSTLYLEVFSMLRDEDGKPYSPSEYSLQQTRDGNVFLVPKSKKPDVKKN
# Chain of Nuclear factor NF-kappa-B p105 subunit (Homo sapiens) (P19838 whole entry, looked up): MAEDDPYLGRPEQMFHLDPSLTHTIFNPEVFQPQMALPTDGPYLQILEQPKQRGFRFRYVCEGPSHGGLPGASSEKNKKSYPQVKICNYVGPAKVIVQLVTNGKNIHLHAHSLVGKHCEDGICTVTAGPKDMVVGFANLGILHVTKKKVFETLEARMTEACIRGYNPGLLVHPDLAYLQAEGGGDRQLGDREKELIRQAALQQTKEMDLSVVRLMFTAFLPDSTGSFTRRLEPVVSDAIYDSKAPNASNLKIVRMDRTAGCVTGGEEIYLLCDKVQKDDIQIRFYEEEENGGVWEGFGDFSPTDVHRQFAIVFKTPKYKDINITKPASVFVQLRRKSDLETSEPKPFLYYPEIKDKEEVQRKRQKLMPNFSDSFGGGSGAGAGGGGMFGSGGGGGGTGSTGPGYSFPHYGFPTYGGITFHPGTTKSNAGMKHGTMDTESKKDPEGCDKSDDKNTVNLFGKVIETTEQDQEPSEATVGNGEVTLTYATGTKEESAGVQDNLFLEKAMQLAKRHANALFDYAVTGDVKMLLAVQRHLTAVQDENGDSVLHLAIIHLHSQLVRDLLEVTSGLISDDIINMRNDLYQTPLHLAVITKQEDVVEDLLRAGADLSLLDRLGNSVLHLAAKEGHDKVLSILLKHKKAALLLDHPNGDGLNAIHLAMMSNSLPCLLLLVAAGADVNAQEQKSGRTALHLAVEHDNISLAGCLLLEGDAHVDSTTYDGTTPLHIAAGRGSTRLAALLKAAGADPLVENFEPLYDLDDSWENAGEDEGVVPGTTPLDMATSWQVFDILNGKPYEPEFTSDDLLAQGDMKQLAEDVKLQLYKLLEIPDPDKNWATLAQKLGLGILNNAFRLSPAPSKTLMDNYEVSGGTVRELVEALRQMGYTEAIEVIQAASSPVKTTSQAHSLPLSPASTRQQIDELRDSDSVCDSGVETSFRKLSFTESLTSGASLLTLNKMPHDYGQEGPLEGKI
smiles,measurement,setting,value
CCOP(=S)(OCC)Oc1ccc([N+](=O)[O-])cc1,outcome,[1],inactive
same,outcome,[2],inactive
same,outcome,[3],inactive
same,outcome,[4],inactive
same,outcome,[5],inactive
same,outcome,[6],inactive
same,outcome,[7],inactive
same,outcome,[8],inactive
same,outcome,[9],inactive
same,outcome,[10],inactive
same,outcome,[11],inactive
same,outcome,[12],inactive
same,outcome,[13],inactive
same,outcome,[14],inactive
same,outcome,[15],inactive
same,outcome,[16],inactive
same,outcome,[17],inactive
CC(C)[C@H](C(=O)O[C@H](C#N)c1cccc(Oc2ccccc2)c1)c1ccc(Cl)cc1,outcome,[18],inactive
same,outcome,[1],inactive
same,outcome,[2],inactive
same,outcome,[3],inactive
same,AC50,[4],50 µM (active)
same,AC50,[5],30.3 µM (active)
same,outcome,[6],inactive
same,outcome,[7],inactive
same,outcome,[8],inactive
same,outcome,[9],inactive
same,outcome,[10],inactive
same,outcome,[11],inactive
same,outcome,[12],inactive
same,outcome,[13],inactive
same,outcome,[14],inactive
same,outcome,[15],inactive
same,outcome,[16],inactive
same,outcome,[17],inactive
CC(=NC#N)N(C)Cc1ccc(Cl)nc1,outcome,[18],inactive
same,outcome,[1],inactive
same,outcome,[2],inactive
same,outcome,[3],inactive
same,outcome,[4],inactive
same,outcome,[5],inactive
same,outcome,[6],inactive
same,outcome,[7],inactive
same,outcome,[8],inactive
same,outcome,[9],inactive
same,outcome,[19],inactive
same,outcome,[10],inactive
same,outcome,[11],inactive
same,outcome,[12],inactive
same,outcome,[13],inactive
same,outcome,[14],inactive
same,outcome,[15],inactive
same,outcome,[16],inactive
same,outcome,[17],inactive
Nc1nc(N)nc(NC2CC2)n1,outcome,[18],inactive
same,outcome,[1],inactive
same,outcome,[2],inactive
same,outcome,[3],inactive
same,outcome,[4],inactive
same,outcome,[5],inactive
same,outcome,[6],inactive
same,outcome,[7],inactive
same,outcome,[8],inactive
same,outcome,[9],inactive
same,outcome,[10],inactive
same,outcome,[11],inactive
same,outcome,[12],inactive
same,outcome,[13],inactive
same,outcome,[14],inactive
same,outcome,[15],inactive
same,outcome,[16],inactive
same,outcome,[17],inactive
Cc1nn(-c2cc(NS(C)(=O)=O)c(Cl)cc2Cl)c(=O)n1C(F)F,outcome,[18],inactive
same,outcome,[1],inactive
same,outcome,[2],inactive
same,outcome,[3],inactive
same,outcome,[4],inactive
same,outcome,[5],inactive
same,outcome,[7],inactive
same,outcome,[8],inactive
same,outcome,[9],inactive
same,outcome,[19],inactive
same,outcome,[10],inactive
same,outcome,[11],inactive
same,outcome,[12],inactive
same,outcome,[13],inactive
same,outcome,[14],inactive
same,outcome,[15],inactive
same,outcome,[16],inactive
same,outcome,[17],inactive
CCC(CC)Nc1c([N+](=O)[O-])cc(C)c(C)c1[N+](=O)[O-],outcome,[18],inactive
same,outcome,[1],inactive
same,outcome,[2],inactive
same,outcome,[3],inactive
same,outcome,[4],inactive
same,AC50,[5],50 µM (active)
same,outcome,[6],inactive
same,outcome,[7],inactive
same,outcome,[8],inactive
same,outcome,[9],inactive
same,outcome,[10],inactive
same,outcome,[11],inactive
same,outcome,[12],inactive
same,outcome,[13],inactive
same,AC50,[14],50 µM (active)
same,outcome,[15],inactive
same,outcome,[16],inactive
same,outcome,[17],inactive
CC(C)=CC1C(C(=O)OCN2C(=O)C3=C(CCCC3)C2=O)C1(C)C (centres undefined),outcome,[18],inactive
same,outcome,[1],inactive
same,outcome,[2],inactive
same,outcome,[4],inactive
same,outcome,[5],inactive
same,outcome,[7],inactive
same,outcome,[8],inactive
same,outcome,[9],inactive
same,outcome,[19],inactive
same,outcome,[10],inactive
same,outcome,[11],inactive
same,outcome,[12],inactive
same,outcome,[13],inactive
same,outcome,[14],inactive
same,outcome,[15],inactive
same,outcome,[17],inactive
